Experimental data reported in the supplement of paper PMC9023506.
Counter-ions that a name gives are not always drawn.

Test system: Danio rerio larvae (5 dpf)
Assay: habituation to 1-s acoustic pulses, difference vs DMSO (percentage points (treated minus DMSO)); higher = more of the behaviour than the DMSO vehicle control
Details: 10 µM; exposure time: 3 h pre-incubation + 3 h imaging
How it was run: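 5-dpf wild-type zebrafish larvae in 96-well ProxiPlates were exposed to library drugs at 10 µM (diluted 1000× from DMSO stocks into egg water). There were 48 larvae per drug, exposed 3 h before and 3 h during imaging at 28.5 °C. Images taken every 6 s covered a 3-h program of rest, moving coloured lines and acoustic pulses, and an ImageJ macro scored movement and upper-half location. Each behaviour score is the treated-group mean minus the DMSO vehicle mean, in percentage points.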

SMILES	habituation to 1-s acoustic pulses
NC(=O)OCC(COC(N)=O)c1ccccc1 [Felbamate]	2.95
COC(c1ccccc1)(c1ccccc1)[C@H](Oc1nc(C)cc(C)n1)C(=O)O [Ambrisentan]	1.34
C=C1[C@H](CO)[C@@H](O)C[C@@H]1n1cnc2c(=O)[nH]c(N)nc21 [Entecavir]	3.17
COc1ccc(-c2ccc3cc(C(=O)O)ccc3c2)cc1C12CC3CC(CC(C3)C1)C2 [Adapalene]	2.52
CNC(=O)c1ccccc1Sc1ccc2c(/C=C/c3ccccn3)n[nH]c2c1 [Axitinib]	-2.02
CCOc1ccccc1OCCN[C@H](C)Cc1ccc(OC)c(S(N)(=O)=O)c1 [Tamsulosin hydrochloride]	-0.195
CC(CCc1ccc(O)cc1)NCCc1ccc(O)c(O)c1 (stereo not drawn) [Dobutamine hydrochloride]	1.34
CC(=O)Oc1ccccc1C(=O)O [Aspirin]	-5.13
OCCN1C[C@H](O)[C@@H](O)[C@H](O)[C@H]1CO [Miglitol]	0.997
Cc1ccc(N(CC2=NCCN2)c2cccc(O)c2)cc1 [Phentolamine Mesylate]	5.8
CNS(=O)(=O)Cc1ccc2[nH]cc(CCN(C)C)c2c1 [Sumatriptan succinate]	-0.62
CN1CC2c3ccccc3Oc3ccc(Cl)cc3C2C1 (stereo not drawn) [Asenapine maleate]	-9.25
Nc1nc2[nH]cc(CCc3ccc(C(=O)N[C@@H](CCC(=O)O)C(=O)O)cc3)c2c(=O)[nH]1 [Pemetrexed]	-1.43
